Source: PubChem BioAssay
For part of these data: Potency and affinity values are given separately. Activity calls are given as the source filed them.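 Rule for the calls, unless noted: active = membrane potential signal rise above negative control mean plus 3 SD in both duplicates, also active in the earlier TRPC4 screen; inactive = the rest.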

Experiments:
[1] = test system: TRPC4 beta (transient receptor potential cation channel C4), mouse; test: TRPC4 cation channel opening, retest – cell-based, Fluo4 calcium, HEK293 TRPC4beta/mu-opioid, duplicates, 10 µM, confirmation (AID 2426;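 active = fluorescence ratio normalized to control raised more than 50% in primary screen plus both repeat runs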;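 note: percent rise of integrated ratio over buffer wells lacking compound which define 0%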); conditions: Fluo4 calcium fluorescence, at 10 µM; active compounds read high
[2] = test system: transient receptor potential cation channel C4 beta (TRPC4), mouse; test: TRPC4 cation channel opening, second retest – cell-based, second round, Fluo4, HEK293 TRPC4beta/mu-opioid, 1 µM, confirmation (AID 2461;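 active = primary screen active and over 50% activation in each of two duplicate runs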;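 for activation: 0% = wells without test compound as baseline of integrated fluorescence ratio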); conditions: Fluo4 calcium fluorescence, at 1 µM; active compounds read high
[3] = test system: TRPC4 (transient receptor potential cation channel C4 beta), mouse; test: potentiation of DAMGO EC20 TRPC4 response – cell-based, second round, Fluo-4, HEK293 TRPC4beta/mu-opioid, 1 µM, confirmation (AID 2554;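 active = primary screen hit whose fluorescence ratio, in both repeats, exceeds the weak agonist control mean by 3 SD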); conditions: DAMGO EC20, Fluo-4 calcium flux, at 1 µM; active compounds read high
[4] = test system: TRPC4 beta (transient receptor potential cation channel C4), mouse; test: potentiation of DAMGO EC20 TRPC4 response – cell-based, Fluo-4, HEK293 TRPC4beta/mu-opioid, confirmation (AID 2555;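 active = primary screen hit whose calcium fluorescence ratio, in both repeats, exceeds the weak agonist control mean by 3 SD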); conditions: DAMGO EC20, Fluo-4 calcium flux, at 10 µM; active compounds read high
[5] = target: Short transient receptor potential channel 4 (Mus musculus) (UniProt Q9QUQ5); test: blockers of DAMGO-evoked TRPC4 calcium flux – cell-based, Fluo4, HEK293 TRPC4beta/mu-opioid, confirmation (AID 2636;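 active = calcium signal cut by more than 3 SD below the full-agonist control yet still positive, in both repeats and the earlier primary screen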); conditions: at 10 µM; active compounds read high
Chain of Short transient receptor potential channel 4 (Mus musculus) (Q9QUQ5 whole entry, looked up): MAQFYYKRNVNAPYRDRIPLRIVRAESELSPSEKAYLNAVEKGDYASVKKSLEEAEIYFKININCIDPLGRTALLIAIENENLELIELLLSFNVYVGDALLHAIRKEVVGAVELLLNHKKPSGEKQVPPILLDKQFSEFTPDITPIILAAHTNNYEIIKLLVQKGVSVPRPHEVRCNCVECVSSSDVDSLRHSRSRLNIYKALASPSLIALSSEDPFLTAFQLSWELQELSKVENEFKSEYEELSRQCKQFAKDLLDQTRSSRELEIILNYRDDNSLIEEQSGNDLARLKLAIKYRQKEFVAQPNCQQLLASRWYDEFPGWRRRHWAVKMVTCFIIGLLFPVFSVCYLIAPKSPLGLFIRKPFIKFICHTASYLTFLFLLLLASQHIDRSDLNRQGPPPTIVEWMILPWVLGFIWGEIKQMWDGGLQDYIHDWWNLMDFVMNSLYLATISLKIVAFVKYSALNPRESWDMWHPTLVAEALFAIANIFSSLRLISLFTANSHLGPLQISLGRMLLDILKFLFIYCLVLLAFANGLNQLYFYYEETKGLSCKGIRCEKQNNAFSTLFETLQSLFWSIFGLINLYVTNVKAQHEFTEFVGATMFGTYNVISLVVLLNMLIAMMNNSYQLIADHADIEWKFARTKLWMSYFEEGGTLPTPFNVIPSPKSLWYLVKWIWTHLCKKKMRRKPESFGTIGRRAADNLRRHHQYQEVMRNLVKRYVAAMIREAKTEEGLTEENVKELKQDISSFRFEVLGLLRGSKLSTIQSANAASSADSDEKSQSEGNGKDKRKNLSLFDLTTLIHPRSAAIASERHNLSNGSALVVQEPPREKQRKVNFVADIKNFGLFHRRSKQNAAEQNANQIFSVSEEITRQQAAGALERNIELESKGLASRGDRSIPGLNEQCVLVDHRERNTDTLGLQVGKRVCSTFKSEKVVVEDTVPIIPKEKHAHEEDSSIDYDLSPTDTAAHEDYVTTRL

[6] = target: Short transient receptor potential channel 4 (Mus musculus) (UniProt Q9QUQ5); test: blockers of DAMGO-evoked TRPC4 calcium flux – cell-based, second round, Fluo4, HEK293 TRPC4beta/mu-opioid, 1 µM, confirmation (AID 2637;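 active = calcium signal ratio cut to more than 3 SD under the fully stimulated control mean yet still positive, in both repeats and the primary screen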;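 for inhibition: percent of integrated ratio relative to wells lacking test compound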); conditions: at 1 µM; active compounds read high
[7] = target: Short transient receptor potential channel 4 (Mus musculus) (UniProt Q9QUQ5); test: potentiation of DAMGO-evoked TRPC4 calcium signal – cell-based, HEK293 TRPC4/mu-opioid, Fluo-4 calcium, EC20 DAMGO, dose response (AID 434941;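 active = earlier screen potentiator hit that boosts the TRPC4 ion channel at some dose, with a dose response; inactive = no potentiation, no dose response, or not a prior hit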;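 note: calcium entry triggered by an EC20 dose of DAMGO at the co-expressed mu-opioid receptor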)
[8] = target: Short transient receptor potential channel 6 (Mus musculus) (UniProt Q61143); test: TRPC6 blockade by TRPC4 inhibitor hits – cell-based, HEK293, membrane potential dye, duplicate, selectivity assay for TRPC4 inhibitor project, confirmation (AID 434948;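 active = active in primary screen and both duplicates, each dropping signal beyond three positive-control SD with fluorescence still positive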); conditions: HEK293 TRPC6, membrane potential dye fluorescence, at 10 µM, stimulated with maximal-effect acetylcholine; active compounds read high
Chain of Short transient receptor potential channel 6 (Mus musculus) (Q61143 whole entry, looked up): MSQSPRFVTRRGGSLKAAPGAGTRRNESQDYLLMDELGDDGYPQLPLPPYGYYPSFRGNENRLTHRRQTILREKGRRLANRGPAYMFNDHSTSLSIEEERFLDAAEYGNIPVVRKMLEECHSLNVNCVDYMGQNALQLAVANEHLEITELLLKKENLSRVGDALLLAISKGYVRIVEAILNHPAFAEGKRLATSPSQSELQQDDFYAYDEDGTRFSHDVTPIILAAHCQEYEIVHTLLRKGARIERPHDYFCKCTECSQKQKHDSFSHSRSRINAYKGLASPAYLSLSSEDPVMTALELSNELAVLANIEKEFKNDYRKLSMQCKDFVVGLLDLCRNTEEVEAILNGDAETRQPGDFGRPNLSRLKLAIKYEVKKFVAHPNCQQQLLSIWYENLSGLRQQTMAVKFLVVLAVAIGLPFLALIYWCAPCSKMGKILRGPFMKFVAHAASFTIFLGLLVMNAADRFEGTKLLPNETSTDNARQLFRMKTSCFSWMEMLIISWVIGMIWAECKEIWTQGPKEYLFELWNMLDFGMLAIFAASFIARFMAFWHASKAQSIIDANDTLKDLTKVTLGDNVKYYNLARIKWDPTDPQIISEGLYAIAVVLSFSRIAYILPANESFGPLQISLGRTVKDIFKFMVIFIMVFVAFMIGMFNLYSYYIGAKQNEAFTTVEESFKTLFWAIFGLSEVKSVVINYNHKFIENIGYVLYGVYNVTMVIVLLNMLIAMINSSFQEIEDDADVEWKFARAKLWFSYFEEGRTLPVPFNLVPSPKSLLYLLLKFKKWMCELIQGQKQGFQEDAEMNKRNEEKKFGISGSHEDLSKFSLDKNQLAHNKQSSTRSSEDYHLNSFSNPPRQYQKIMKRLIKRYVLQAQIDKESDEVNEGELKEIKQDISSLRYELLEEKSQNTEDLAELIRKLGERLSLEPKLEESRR

[9] = target: Short transient receptor potential channel 6 (Mus musculus) (UniProt Q61143); test: TRPC6 opening by TRPC4 activator hits – cell-based, HEK293, membrane potential dye, duplicate, selectivity assay for TRPC4 activator project, confirmation (AID 434950); conditions: HEK293 TRPC6, membrane potential fluorescence, at 10 µM; activation: active compounds read high; outcome: activation;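 for activation: 0% = buffer only wells and 100% = acetylcholine maximal-effect wells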
[10] = target: Short transient receptor potential channel 6 (Mus musculus) (UniProt Q61143); test: positive modulators of mouse TRPC6 channel – HEK293 cells, membrane potential dye, duplicate, selectivity assay for TRPC4 potentiator project, confirmation (AID 434952;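 active = compound raising the membrane signal above positive-control mean plus 3 SD in both repeats, and a primary screen hit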); conditions: HEK293 TRPC6, membrane potential dye fluorescence, at 10 µM, maximal acetylcholine added after compound; active compounds read high
[11] = target: Short transient receptor potential channel 4 (Mus musculus) (UniProt Q9QUQ5); test: calcium flux activators in TRPC4/5HT1a cells, counter-screen for TRPC4 activator project, cell-based, second counter screen, HEK293 TRPC4/5HT1a, Fluo-4 (AID 434977;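 active = calcium signal rise above buffer-control mean plus 5 SD in both duplicates, and also a hit in the primary screen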;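 for activation: plate controls were assay buffer for no effect and maximal serotonin response for full effect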); conditions: Fluo-4 calcium flux, at 10 µM; active compounds read high
[12] = serotonin-gated TRPC4 signal block – cell-based, second counter screen, HEK293 TRPC4/5HT1a, Fluo-4, counter-screen for TRPC4 inhibitor project, confirmation (AID 434978;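 active = primary screen active whose calcium signal fell more than 3 SD beyond the full-serotonin control mean in both duplicate plates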;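 for outcome: serotonin given first at submaximal then at maximal dose after compound preincubation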); conditions: Fluo-4 calcium flux, at 10 µM, serotonin added to trigger calcium flux; active compounds read high
[13] = test system: TRPC4 (mouse), co-expressed with 5HT1a in HEK293; test: enhancement of serotonin-evoked TRPC4 response – cell-based, second counter screen, HEK293 TRPC4/5HT1a, Fluo-4, counter-screen for TRPC4 potentiator project, confirmation (AID 434979;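 active = signal rise over 3 SD above mean of control wells given weak agonist, in both repeats and first screen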); conditions: Fluo-4 calcium flux, at 10 µM, serotonin added at its EC20 dose; active compounds read high
[14] = nonspecific calcium rise without TRPC4 – cell-based, HEK293 mu-opioid receptor line, counter-screen for TRPC4 activator project, confirmation (AID 449723;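 active = hit in primary screen, with calcium signal over 5 SD above buffer well mean in both duplicates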;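 note: counter screen cells carry the mu-opioid receptor alone and lack TRPC4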); conditions: HEK293 mu-opioid cells, Fluo-4 calcium fluorescence, at 10 µM; active compounds read high
[15] = nonspecific potentiation of DAMGO calcium response – cell-based, HEK293 mu-opioid receptor line, counter-screen for TRPC4 allosteric potentiator project, confirmation (AID 449724;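 active = calcium signal rise more than 3 SD above the low-dose agonist control mean, in both duplicate plates and the primary screen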); conditions: HEK293 mu-opioid receptor cells, Fluo-4 calcium flux, at 10 µM, compound added before EC20 DAMGO stimulus; active compounds read high
[16] = target: Short transient receptor potential channel 4 (Mus musculus) (UniProt Q9QUQ5); test: block of DAMGO-driven TRPC4 calcium entry – cell-based, HEK293 TRPC4/mu-opioid, Fluo-4 calcium, dose response (AID 434942;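 active = primary screen inhibitor hit that blocks the TRPC4 channel at some tested dose, yielding a dose curve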)
[17] = nonspecific flux increase, KCNQ1-free cells – parental CHO cells, counter-screen for KCNQ1 potentiator project (AID 493006;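 active = duplicate-averaged activation above buffer control mean plus 5 SD of those controls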); conditions: parental CHO-K1 cells, FluxOR thallium flux, at 10 µM; active compounds read high
[18] = target: Potassium voltage-gated channel subfamily KQT member 1 (Homo sapiens) (UniProt P51787); test: enhancement of KCNQ1 channel thallium flux – FluxOR thallium flux, CHO cells, duplicates, confirmation (AID 493007;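 active = potentiation averaged over duplicate wells exceeding buffer-only control mean by more than 3 SD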;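 for outcome: cells depolarized by a potassium plus thallium sulfate stimulus after compound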;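 for potentiation: 0% = buffer-only wells and 100% = R-L3 activator control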); conditions: KCNQ1 cell line, FluxOR thallium flux fluorescence, at 10 µM; active compounds read high, % of reference activator effect, buffer zero
Chain of Potassium voltage-gated channel subfamily KQT member 1 (Homo sapiens) (P51787 whole entry, looked up): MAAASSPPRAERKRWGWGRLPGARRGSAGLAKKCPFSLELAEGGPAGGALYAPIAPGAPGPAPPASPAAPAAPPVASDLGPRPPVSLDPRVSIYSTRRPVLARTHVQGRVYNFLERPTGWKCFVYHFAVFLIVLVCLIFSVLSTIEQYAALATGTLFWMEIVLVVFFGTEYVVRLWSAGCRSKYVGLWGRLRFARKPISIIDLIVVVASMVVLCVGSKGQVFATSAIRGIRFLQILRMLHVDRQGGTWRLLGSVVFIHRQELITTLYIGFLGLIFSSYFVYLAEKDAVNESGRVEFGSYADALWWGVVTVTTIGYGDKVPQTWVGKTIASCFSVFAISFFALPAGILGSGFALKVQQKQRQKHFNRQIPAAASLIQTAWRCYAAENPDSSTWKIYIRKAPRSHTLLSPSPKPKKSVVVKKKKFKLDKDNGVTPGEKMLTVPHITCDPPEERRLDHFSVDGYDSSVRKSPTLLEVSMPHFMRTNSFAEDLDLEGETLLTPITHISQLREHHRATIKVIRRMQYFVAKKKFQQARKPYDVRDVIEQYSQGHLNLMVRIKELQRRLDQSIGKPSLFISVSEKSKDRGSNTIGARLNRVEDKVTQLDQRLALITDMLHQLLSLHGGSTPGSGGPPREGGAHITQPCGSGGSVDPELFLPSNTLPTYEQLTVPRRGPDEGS

[19] = target: Potassium voltage-gated channel subfamily KQT member 2 (Rattus norvegicus) (UniProt O88943); test: KCNQ2 thallium flux enhancement – KCNQ2-CHO-K1 cells, selectivity assay for KCNQ1 potentiator project (AID 493009;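 active = mean duplicate potentiation above the buffer control mean plus 5 SD of buffer wells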;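 note: assay conditions were tuned for KCNQ1 rather than KCNQ2 modulators; signal is max minus min fluorescence divided by baseline after thallium stimulus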); conditions: FluxOR thallium flux fluorescence, at 10 µM; active compounds read high, scaled: buffer 0, activator control 100
Chain of Potassium voltage-gated channel subfamily KQT member 2 (Rattus norvegicus) (O88943 whole entry, looked up): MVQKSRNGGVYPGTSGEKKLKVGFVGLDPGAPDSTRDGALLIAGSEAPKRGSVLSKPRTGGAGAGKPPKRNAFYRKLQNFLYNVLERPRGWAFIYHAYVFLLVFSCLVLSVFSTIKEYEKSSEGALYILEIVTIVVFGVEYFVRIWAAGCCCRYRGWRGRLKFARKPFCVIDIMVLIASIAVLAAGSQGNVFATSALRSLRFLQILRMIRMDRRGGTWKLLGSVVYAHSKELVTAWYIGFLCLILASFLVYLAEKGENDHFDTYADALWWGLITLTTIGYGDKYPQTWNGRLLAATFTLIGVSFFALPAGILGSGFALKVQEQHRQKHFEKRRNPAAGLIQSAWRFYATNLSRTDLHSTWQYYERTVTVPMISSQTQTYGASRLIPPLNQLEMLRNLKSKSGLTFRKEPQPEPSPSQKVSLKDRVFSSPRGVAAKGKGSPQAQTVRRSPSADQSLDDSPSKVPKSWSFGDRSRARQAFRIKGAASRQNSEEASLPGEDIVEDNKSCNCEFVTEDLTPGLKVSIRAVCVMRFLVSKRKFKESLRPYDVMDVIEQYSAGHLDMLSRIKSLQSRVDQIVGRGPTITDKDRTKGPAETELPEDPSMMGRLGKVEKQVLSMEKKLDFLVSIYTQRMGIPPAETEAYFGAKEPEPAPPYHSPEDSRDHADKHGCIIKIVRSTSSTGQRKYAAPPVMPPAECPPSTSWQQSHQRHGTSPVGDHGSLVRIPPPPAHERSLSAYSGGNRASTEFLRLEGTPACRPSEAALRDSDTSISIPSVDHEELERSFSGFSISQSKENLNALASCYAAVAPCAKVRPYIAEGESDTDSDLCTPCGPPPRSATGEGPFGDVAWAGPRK

[20] = target: Potassium voltage-gated channel subfamily KQT member 1 (Homo sapiens) (UniProt P51787); test: KCNQ1 activators by electrophysiology – IonWorks patch clamp, KCNQ1-CHO cells, orthogonal assay for KCNQ1 potentiator project, confirmation (AID 493184;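 active = current rise at least 3 SD above the untreated control mean in each of two repeat wells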); conditions: automated patch clamp current, at 10 µM; active compounds read high

CN(C)C(CNC(=O)Cc1cccc(C(F)(F)F)c1)c1ccccc1 (stereo not given)
active: activation [1] 129% | activation [2] 142% | activation [9] 31%
inactive: outcome [3] | outcome [4] | outcome [5] | outcome [6] | outcome [7] | outcome [8] | outcome [10] | outcome [11] | outcome [12] | outcome [13] | outcome [14] | outcome [15]

CCOC(=O)C1(CC2CC2)CCN(Cc2ccc3cccc(F)c3n2)CC1
active: activation [1] 129% | inhibition [5] 89% | activation [9] 50.5% | activation [11] 19.5% | inhibition [12] 30.9%
inactive: outcome [2] | outcome [3] | outcome [4] | outcome [6] | outcome [7] | outcome [8] | outcome [10] | outcome [13] | outcome [14] | outcome [15]

Cc1ccc(S(=O)(=O)NCCC(=O)NCC(c2ccco2)N2CCCCC2)cc1C (stereo not given)
inactive: outcome [2] | outcome [3] | outcome [4] | outcome [5] | outcome [7] | outcome [8] | outcome [10] | outcome [11] | outcome [12] | outcome [13] | outcome [14] | outcome [15]
active: activation [1] 82% | inhibition [6] 80% | activation [9] 37%

NC(=Nc1ccccc1)Nc1ccccc1
active: activation [1] 224% | activation [9] 51% | activation [11] 94.2% | activation [14] 64.1%
inactive: outcome [2] | outcome [3] | outcome [4] | outcome [5] | outcome [6] | outcome [7] | outcome [16] | outcome [8] | outcome [10] | outcome [12] | outcome [13] | outcome [15] | outcome [17] | outcome [18] | outcome [19] | outcome [20]

COc1cc(OC)cc(C(=O)NC(=S)NNC(=O)[C@H]2C[C@@H]2c2ccccc2)c1
active: activation [1] 162% | activation [11] 99% | activation [14] 40.4% | potentiation [18] 37.5%
inactive: outcome [2] | outcome [3] | outcome [4] | outcome [5] | outcome [6] | outcome [7] | outcome [16] | outcome [8] | outcome [9] | outcome [10] | outcome [12] | outcome [13] | outcome [15] | outcome [17] | outcome [19] | outcome [20]

Clc1ccc(COn2c(-c3ccc(Cl)cc3Cl)nc3ncccc32)cc1
active: activation [1] 74% | activation [9] 54%
inactive: outcome [2] | outcome [3] | outcome [4] | outcome [5] | outcome [6] | outcome [7] | outcome [8] | outcome [10] | outcome [11] | outcome [12] | outcome [13] | outcome [14] | outcome [15]

CC1CN(C(=O)c2ccc(NS(=O)(=O)c3ccc(C(C)(C)C)cc3)cc2)CC(C)O1 (stereo not given)
active: activation [1] 63% | activation [9] 39.5% | activation [11] 30.9% | activation [14] 16.1%
inactive: outcome [2] | outcome [3] | outcome [4] | outcome [5] | outcome [6] | outcome [7] | outcome [16] | outcome [8] | outcome [10] | outcome [12] | outcome [13] | outcome [15] | outcome [17] | outcome [18] | outcome [19] | outcome [20]
